Data as given in PubChem BioAssay (EPA / NIEHS).
Activity calls are given as the source filed them. The calls were made as follows: active = hit-call score of the fitted dose curve at least 0.9, where 1 is the maximum; inactive = score below 0.9.

What was measured:
[1] = ATG_CRE_CIS: Attagene CIS-FACTORIAL HepG2 Assay for human cAMP Responsive Element (CRE) binding protein 3 (AID 2282926); settings: HepG2 CRE cis-reporter, Attagene multiplexed mRNA; actives raise or lower the signal
In short: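 Human liver HepG2, transient MRTU transfection, 24 h compound exposure. Total RNA → oligo(dT) RT → PCR → 6-FAM primer extension → HpaI cut → CE. Activity called both directions vs DMSO.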

[2] = molecular target: CCAAT/enhancer-binding protein beta (Homo sapiens) (UniProt P17676); test: ATG_C_EBP_CIS: Attagene CIS-FACTORIAL HepG2 Assay for human CCAAT/Enhancer Binding Protein (C/EBP) beta (AID 2282927); settings: HepG2 Attagene cis-factorial transcription factor reporter; actives raise or lower the signal
In short: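 HepG2 transiently transfected with multiplexed reporter units under cis-regulatory promoters reporting endogenous C/EBPb activity. After 24 h exposure, reporter mRNA assayed by RT-PCR, fluorescent labelling, HpaI digestion and capillary electrophoresis; bidirectional fitting versus DMSO.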

[3] = ATG_CMV_CIS: Attagene CIS-FACTORIAL HepG2 Assay for human CMV (Internal Marker) (AID 2282928); settings: HepG2 CMV promoter reporter, transcription factor profiling; actives raise or lower the signal;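 also: endpoint acts as a background internal control marker rather than a target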
In short: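 CMV internal-marker background readout in transiently transfected HepG2 cells bearing cis-regulated reporter units. Reporter mRNA is measured 24 h after dosing by RT-PCR and capillary electrophoresis, with bidirectional fitting against DMSO.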

[4] = ATG_DR4_LXR_CIS: Attagene CIS-FACTORIAL HepG2 Assay for human Liver X Receptor (LXR), DR4 submotif (AID 2282929); settings: HepG2 Attagene DR4 cis-reporter, mRNA transcription; actives raise or lower the signal
In short: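 The endpoint is DR4-element-driven reporter transcripts after 24 h chemical exposure of transfected HepG2 cells. These were measured via RT-PCR and capillary electrophoresis, and gain or loss of signal was fitted relative to DMSO controls.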

[5] = molecular target: Aryl hydrocarbon receptor (Homo sapiens) (UniProt P35869); test: ATG_Ahr_CIS: Attagene CIS-FACTORIAL HepG2 Assay for human Aryl Hydrocarbon Receptor (Ahr) (AID 2282930); settings: HepG2 AhR cis-factorial reporter transcription; actives raise or lower the signal
In short: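 HepG2 cells transiently transfected with cis-element-driven multiplexed reporter units; endogenous AhR activity read as reporter mRNA 24 h after dosing, via RT-PCR, 6-FAM labelling, HpaI digestion and capillary electrophoresis. Bidirectional fit relative to DMSO.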

[6] = ATG_AP_1_CIS: Attagene CIS-FACTORIAL HepG2 Assay for human Activator Protein 1 (AP-1) (AID 2282931); settings: HepG2 Attagene cis-factorial AP-1 reporter mRNA; actives raise or lower the signal
In short: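 Readout is reporter transcript level from endogenous transcription factor activity, quantified by RT-PCR with fluorescent primer extension and capillary electrophoresis. Transiently transfected HepG2 cells, 24 h exposure. Curves fitted both directions versus DMSO.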

[7] = ATG_AP_2_CIS: Attagene CIS-FACTORIAL HepG2 Assay for human Activator Protein 2 (AP-2) (AID 2282932); settings: HepG2 AP-2 cis-reporter, Attagene transcription factor profiling; actives raise or lower the signal
In short: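 Multiplexed mRNA reporter assay in HepG2: cis-regulated units report endogenous factor activity after 24 h treatment. Fluorescence from capillary electrophoresis of RT-PCR products gives the signal, with DMSO as baseline.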

[8] = ATG_BRE_CIS: Attagene CIS-FACTORIAL HepG2 Assay for human Bone Morphogenetic Protein (BMP) Response Element (BRE) (AID 2282933); settings: HepG2 BMP response element reporter, Attagene transcription factor profiling; actives raise or lower the signal
In short: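 A HepG2 multiplex reporter system measured inducible reporter mRNA 24 h post-dosing. Detection: RT-PCR, 6-FAM primer extension, HpaI digestion, capillary electrophoresis. Activity fitted bidirectionally relative to DMSO.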

[9] = molecular target: Transcription factor E2F1 (Homo sapiens) (UniProt Q01094); test: ATG_E2F_CIS: Attagene CIS-FACTORIAL HepG2 Assay for human E2F Transcription Factor 1 (AID 2282935); settings: HepG2 Attagene cis-reporter, E2F reporter RNA transcripts; actives raise or lower the signal
In short: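 Measures reporter transcript levels via RT-PCR with capillary electrophoresis detection in HepG2 cells harboring cis-regulated reporter units; 24 h post-dose; bidirectional curve fitting with DMSO as baseline.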

[10] = ATG_E_Box_CIS: Attagene CIS-FACTORIAL HepG2 Assay for human Enhancer Box (E-box) (AID 2282936); settings: HepG2 E-box cis-reporter transcription, actives raise or lower the signal
In short: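 First, HepG2 cells receive multiple cis-regulated reporter constructs by transient transfection. Next, chemicals are applied for 24 h. Finally, reporter mRNA is quantified via RT-PCR and capillary electrophoresis, with DMSO as baseline.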

[11] = ATG_M_61_CIS: Attagene CIS-FACTORIAL HepG2 Assay for M61 Transcription Factor (Internal Marker) (AID 2282937); settings: HepG2 Attagene CIS-FACTORIAL M61 internal marker reporter; actives raise or lower the signal
In short: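 Readout is reporter mRNA by RT-PCR, fluorescent primer extension and capillary electrophoresis, with gain or loss fitted relative to DMSO. Transfected HepG2 cells carrying endogenous-TF-driven cis reporters were exposed to chemicals for 24 hours.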

[12] = ATG_M_19_CIS: Attagene CIS-FACTORIAL HepG2 Assay for M19 Transcription Factor (Internal Marker) (AID 2282939); settings: HepG2 Attagene CIS-FACTORIAL M19 internal marker reporter; actives raise or lower the signal
In short: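 Chemical-treated HepG2 (24 h) with MRTU constructs; reporter transcripts detected by fluorescent RT-PCR fragment analysis on capillary electrophoresis. Internal background marker, DMSO as baseline.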

[13] = ATG_Ets_CIS: Attagene CIS-FACTORIAL HepG2 Assay for human Erythroblast Transformation Specific (ETS) (AID 2282941); settings: HepG2 ETS cis-reporter transcription, actives raise or lower the signal
In short: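 HepG2 cells transfected with multiple cis-regulated reporter units measuring endogenous ETS-driven transcription, 24 h after dosing. Reporter mRNA quantified by RT-PCR with capillary electrophoresis; bidirectional fit relative to DMSO.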

[14] = molecular target: Hepatocyte nuclear factor 3-beta (Homo sapiens) (UniProt Q9Y261); test: ATG_FoxA2_CIS: Attagene CIS-FACTORIAL HepG2 Assay for human Forkhead box A2 (FOXA2) (AID 2282942); settings: HepG2 cis-reporter transcription factor activity, 24 h; actives raise or lower the signal
In short: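 Endogenous transcription factor activity is captured via cis-element-driven reporter transcripts in transfected HepG2. Total RNA taken at 24 h post-dosing; labelled RT-PCR products resolved by capillary electrophoresis. Gain or loss fitted versus DMSO.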

[15] = ATG_FoxO_CIS: Attagene CIS-FACTORIAL HepG2 Assay for human Forkhead box O (FoxO) (AID 2282943); settings: HepG2 Attagene cis-reporter, FoxO element, mRNA; actives raise or lower the signal
In short: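 HepG2 cells transiently transfected with cis-element-driven reporter units report endogenous FoxO activity. After 24 h chemical exposure, reporter mRNA quantified by RT-PCR, fluorescent labeling, HpaI digestion and capillary electrophoresis; bidirectional fit versus DMSO.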

[16] = ATG_GATA_CIS: Attagene CIS-FACTORIAL HepG2 Assay for human GATA Binding Protein (AID 2282944); settings: HepG2 GATA cis-element reporter, Attagene multiplex mRNA; actives raise or lower the signal
In short: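 Transfected cis-reporter HepG2 cells were treated with chemicals for 24 hours. Total RNA was then converted to cDNA, amplified with reporter-specific primers and analysed by fluorescent capillary electrophoresis, using DMSO-treated wells as baseline.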

[17] = ATG_GLI_CIS: Attagene CIS-FACTORIAL HepG2 Assay for human Zinc Finger Protein GLI1 (AID 2282945); settings: HepG2, Attagene cis-factorial reporter mRNA, GLI element; actives raise or lower the signal
In short: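 Transiently transfected HepG2 cells report endogenous transcription factor activity via cis-element-driven reporter units. After 24 h compound exposure, reporter mRNA was measured by RT-PCR with capillary electrophoresis; bidirectional fitting against DMSO baseline.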

[18] = ATG_ERE_CIS: Attagene CIS-FACTORIAL HepG2 Assay for Estrogen Response Element (ERE) (AID 2282940); settings: HepG2 ERE cis-reporter, Attagene RNA transcript; actives raise or lower the signal
In short: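 Human liver cells (HepG2) bearing transiently transfected, promoter-regulated reporter units were exposed 24 h. Reporter mRNA induction was detected by capillary electrophoresis of labelled RT-PCR products and fitted bidirectionally to DMSO.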

[19] = ATG_EGR_CIS: Attagene CIS-FACTORIAL HepG2 Assay for human Early Growth Response 1 (EGR1) (AID 2282938); settings: HepG2 Attagene CIS-FACTORIAL EGR reporter mRNA; actives raise or lower the signal
In short: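 After 24 h compound exposure, RNA from reporter-transfected HepG2 cells was reverse-transcribed, PCR-amplified, fluorescently labelled and resolved by capillary electrophoresis. EGR1 reporter transcript changes, up or down, were fitted against DMSO, reflecting endogenous transcription-factor activity.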

Hepatocyte nuclear factor 3-beta (Homo sapiens), sequence (Q9Y261 whole entry, looked up): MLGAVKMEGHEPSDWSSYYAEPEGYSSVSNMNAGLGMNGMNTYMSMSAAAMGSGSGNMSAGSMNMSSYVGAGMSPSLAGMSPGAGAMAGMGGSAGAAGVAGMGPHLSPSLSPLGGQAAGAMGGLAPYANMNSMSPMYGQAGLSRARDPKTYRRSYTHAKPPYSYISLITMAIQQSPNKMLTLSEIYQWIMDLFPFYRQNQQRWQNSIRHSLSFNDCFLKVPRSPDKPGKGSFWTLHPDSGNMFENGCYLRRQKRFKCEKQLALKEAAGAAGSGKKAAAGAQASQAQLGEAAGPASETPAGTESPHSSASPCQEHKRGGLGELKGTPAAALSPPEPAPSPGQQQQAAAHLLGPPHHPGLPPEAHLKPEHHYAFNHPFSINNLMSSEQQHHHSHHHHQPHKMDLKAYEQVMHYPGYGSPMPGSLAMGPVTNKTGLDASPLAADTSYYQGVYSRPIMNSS
CCAAT/enhancer-binding protein beta (Homo sapiens), sequence (P17676 whole entry, looked up): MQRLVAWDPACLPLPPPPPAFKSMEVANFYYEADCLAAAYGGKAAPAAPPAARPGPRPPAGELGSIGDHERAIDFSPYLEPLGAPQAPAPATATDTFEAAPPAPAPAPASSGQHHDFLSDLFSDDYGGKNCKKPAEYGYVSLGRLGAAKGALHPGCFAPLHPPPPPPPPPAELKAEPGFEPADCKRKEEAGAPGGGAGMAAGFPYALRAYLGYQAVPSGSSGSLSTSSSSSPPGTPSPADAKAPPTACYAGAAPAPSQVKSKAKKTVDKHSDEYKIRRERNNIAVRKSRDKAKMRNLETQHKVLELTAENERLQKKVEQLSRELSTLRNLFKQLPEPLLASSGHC
Transcription factor E2F1 (Homo sapiens), sequence (Q01094 whole entry, looked up): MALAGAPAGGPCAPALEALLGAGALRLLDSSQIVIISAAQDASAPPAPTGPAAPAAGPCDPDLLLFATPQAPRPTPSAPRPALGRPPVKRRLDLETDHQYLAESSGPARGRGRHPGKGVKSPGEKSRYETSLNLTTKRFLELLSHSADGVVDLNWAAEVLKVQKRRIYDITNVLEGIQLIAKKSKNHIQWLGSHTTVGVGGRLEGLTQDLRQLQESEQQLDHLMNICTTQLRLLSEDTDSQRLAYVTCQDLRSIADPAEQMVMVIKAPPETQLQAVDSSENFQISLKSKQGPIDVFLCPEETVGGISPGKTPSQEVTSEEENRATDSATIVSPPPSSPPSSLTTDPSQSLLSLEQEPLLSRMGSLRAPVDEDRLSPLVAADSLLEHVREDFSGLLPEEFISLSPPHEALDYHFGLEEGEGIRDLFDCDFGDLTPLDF
Aryl hydrocarbon receptor (Homo sapiens), sequence (P35869 whole entry, looked up): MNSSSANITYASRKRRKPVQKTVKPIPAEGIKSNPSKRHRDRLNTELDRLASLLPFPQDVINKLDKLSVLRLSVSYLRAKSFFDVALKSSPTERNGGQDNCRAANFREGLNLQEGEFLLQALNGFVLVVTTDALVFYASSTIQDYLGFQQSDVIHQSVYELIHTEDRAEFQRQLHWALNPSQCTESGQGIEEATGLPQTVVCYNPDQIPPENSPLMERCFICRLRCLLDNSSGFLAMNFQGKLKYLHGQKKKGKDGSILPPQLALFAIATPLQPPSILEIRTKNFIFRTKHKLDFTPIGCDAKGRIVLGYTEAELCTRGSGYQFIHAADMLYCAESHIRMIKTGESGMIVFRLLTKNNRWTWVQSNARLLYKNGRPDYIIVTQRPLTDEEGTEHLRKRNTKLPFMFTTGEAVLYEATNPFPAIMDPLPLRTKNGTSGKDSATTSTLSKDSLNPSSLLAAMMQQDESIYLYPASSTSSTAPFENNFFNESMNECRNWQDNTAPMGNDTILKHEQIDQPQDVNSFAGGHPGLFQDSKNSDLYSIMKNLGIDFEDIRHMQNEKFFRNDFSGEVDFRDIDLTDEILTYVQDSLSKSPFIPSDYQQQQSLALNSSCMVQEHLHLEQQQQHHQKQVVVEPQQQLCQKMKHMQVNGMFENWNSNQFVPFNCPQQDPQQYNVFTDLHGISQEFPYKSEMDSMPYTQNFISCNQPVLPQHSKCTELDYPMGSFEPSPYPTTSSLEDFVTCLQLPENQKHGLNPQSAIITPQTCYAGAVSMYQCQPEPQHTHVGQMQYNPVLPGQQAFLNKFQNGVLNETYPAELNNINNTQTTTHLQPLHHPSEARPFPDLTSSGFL

With `CCCCCCCCCCC(CO)CCCCCCCC` (centres undefined) the outcome [1] was “inactive”, the outcome [2] was “inactive” and the outcome [3] was “inactive”. For the same molecule, the outcome [4] was “inactive”, the outcome [5] was “inactive” and the outcome [6] was “inactive”. The outcome [7] was “inactive”, the outcome [8] was “inactive” and the outcome [9] was “inactive”. The outcome [10] was “inactive”, the outcome [11] was “inactive” and the outcome [12] was “inactive”. For the same molecule, the outcome [13] was “inactive”, the outcome [14] was “inactive” and the outcome [15] was “inactive”. The outcome [16] was “inactive” and the outcome [17] was “inactive”.
For `CC(=O)/C=C/C1=C(C)CCCC1(C)C`, the outcome [1] was “inactive”, the outcome [2] was “inactive” and the outcome [3] was “inactive”. For the same molecule, the outcome [4] was “inactive”, the outcome [5] was “inactive” and the outcome [6] was “inactive”. For the same molecule, the outcome [7] was “inactive”, the outcome [8] was “inactive” and the outcome [9] was “inactive”. For the same molecule, the outcome [10] was “inactive”, the outcome [11] was “inactive” and the outcome [18] was “inactive”. For the same molecule, the outcome [13] was “inactive”, the outcome [14] was “inactive” and the outcome [15] was “inactive”. The outcome [17] was “inactive”.
In the case of `O=[N+]([O-])c1ccc(Nc2ccc(Nc3ccccc3)c(S(=O)(=O)O)c2)c([N+](=O)[O-])c1`, the outcome [1] is reported as “inactive”, the outcome [2] is reported as “inactive” and the outcome [3] is reported as “inactive”. For the same molecule, the AC50 [4] was 100 µM (active), the AC50 [5] was 31.9 µM (active) and the AC50 [6] was 147 µM (active). For the same molecule, the outcome [7] was “inactive”, the outcome [8] was “inactive” and the outcome [9] was “inactive”. For the same molecule, the outcome [10] was “inactive”, the outcome [11] was “inactive” and the AC50 [19] was 100 µM (active). The outcome [13] was “inactive”, the outcome [14] was “inactive” and the outcome [16] was “inactive”.
In the case of `C=COCCOCCOCCOC=C`, the outcome [1] is reported as “inactive”, the outcome [2] is reported as “inactive” and the outcome [3] is reported as “inactive”. The outcome [4] was “inactive”, the outcome [5] was “inactive” and the outcome [6] was “inactive”. The outcome [7] was “inactive”, the outcome [8] was “inactive” and the outcome [9] was “inactive”. For the same molecule, the outcome [10] was “inactive”, the outcome [11] was “inactive” and the outcome [12] was “inactive”. The outcome [14] was “inactive”, the outcome [15] was “inactive” and the outcome [17] was “inactive”.
With `CC(=O)OCC=Cc1ccccc1` the outcome [1] was “inactive”, the outcome [2] was “inactive” and the outcome [3] was “inactive”. The outcome [4] was “inactive”, the outcome [5] was “inactive” and the outcome [6] was “inactive”. The outcome [7] was “inactive”, the outcome [8] was “inactive” and the outcome [10] was “inactive”. The outcome [11] was “inactive”, the outcome [12] was “inactive” and the outcome [13] was “inactive”. For the same molecule, the outcome [14] was “inactive”, the outcome [15] was “inactive” and the outcome [16] was “inactive”. For the same molecule, the outcome [17] was “inactive”.
